Measurements taken from PubChem BioAssay AID687016 (The Scripps Research Institute Molecular Screening Center, 2013).
The whole screen tested about 370,000 compounds, of which about 2,800 (0.76%) were called active. Rule as the data show it: active = inhibition above about 21%; inactive = the rest. Only a selection was taken, and actives are over-represented in it overall.

Target: E3 ubiquitin-protein ligase UHRF1 (Homo sapiens) (UniProt Q96T88)
Assay: blockers of UHRF1 binding to methyl-oligo – biochemical, TR-FRET, human UHRF1, single concentration, counter-screen for MBD2 inhibitor project, primary screen (AID 687016);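 also: UHRF1 SRA domain binding a hemimethylated CpG hairpin DNA probe; 0% = median of test compound wells and 100% = reference inhibitor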
Settings: UHRF1 binding to methylated oligo, at 4.4 µM, active compounds read high

E3 ubiquitin-protein ligase UHRF1 (Homo sapiens), sequence (Q96T88 whole entry, looked up, the tested form may be a part): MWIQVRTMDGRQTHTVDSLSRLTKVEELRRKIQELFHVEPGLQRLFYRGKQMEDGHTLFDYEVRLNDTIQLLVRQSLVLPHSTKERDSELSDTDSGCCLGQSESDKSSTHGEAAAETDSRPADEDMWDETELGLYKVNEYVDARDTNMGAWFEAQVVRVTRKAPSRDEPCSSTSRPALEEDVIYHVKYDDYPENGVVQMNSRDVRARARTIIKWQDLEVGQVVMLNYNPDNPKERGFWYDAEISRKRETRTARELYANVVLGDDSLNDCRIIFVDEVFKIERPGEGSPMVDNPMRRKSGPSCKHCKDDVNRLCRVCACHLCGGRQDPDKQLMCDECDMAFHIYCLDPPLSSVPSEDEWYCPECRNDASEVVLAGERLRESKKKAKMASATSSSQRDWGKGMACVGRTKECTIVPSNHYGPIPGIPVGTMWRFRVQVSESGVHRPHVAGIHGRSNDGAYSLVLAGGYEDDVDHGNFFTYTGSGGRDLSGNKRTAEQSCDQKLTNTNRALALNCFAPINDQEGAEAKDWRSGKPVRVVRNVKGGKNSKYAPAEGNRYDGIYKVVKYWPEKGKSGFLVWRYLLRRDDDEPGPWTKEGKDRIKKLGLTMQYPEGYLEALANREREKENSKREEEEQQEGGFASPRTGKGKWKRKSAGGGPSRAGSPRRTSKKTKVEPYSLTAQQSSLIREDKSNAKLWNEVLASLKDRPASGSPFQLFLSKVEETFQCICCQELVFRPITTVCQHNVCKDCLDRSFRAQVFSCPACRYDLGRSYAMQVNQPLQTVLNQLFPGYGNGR

**Q.** For `CCc1ccccc1NC(=O)CSc1nnc(-c2cccs2)o1`, which inhibition is on record?
**A.** 1.37% (inactive)

**Q.** Which inhibition does the source give for `COc1ccc(C(=O)CSc2nnc(-c3cnccn3)n2-c2ccc(C)cc2)cc1` here?
**A.** 0.05% (inactive)

**Q.** Which inhibition does the source give for `CC(CN1CCCCC1)c1ccccc1` (stereo not drawn) here?
**A.** -1.54% (inactive)

**Q.** For `Cc1ccccc1Cn1c2ccccc2c2cnn(CC(=O)NCc3ccco3)c(=O)c21`, which inhibition is on record?
**A.** 22.5% (active)

**Q.** For `O=S1(=O)c2c(cccc2N2CCSCC2)Oc2ccccc2CN1Cc1cn(Cc2ccc(F)cc2)nn1`, which inhibition is on record?
**A.** 2.59% (inactive)

**Q.** `CCCCCC(=O)Nc1ccc(-c2cn3cccnc3n2)cc1` was tested. Which inhibition did it give?
**A.** 23.5% (active)

**Q.** How did the inhibition turn out when `CCCC[C@H](C(=O)N(CC)c1ccccc1)[C@@H](O)c1ccc2ccccc2c1` was run?
**A.** -2.02% (inactive)

**Q.** For `COC(=O)c1ccc2nc(-c3ccccc3)c(Cc3ccc(OC)cc3C)n2c1`, which inhibition is on record?
**A.** 22.1% (active)

**Q.** Which inhibition does the source give for `COC(=O)[C@]12C[C@H](CC(=O)NCCc3ccccc3OC)C(=O)N(Cc3ccco3)C1=C[C@H](C(C)C)O[C@@H]2C1CC1` here?
**A.** 3.75% (inactive)

**Q.** How did the inhibition turn out when `COc1ccc(C2NC(=O)N(C)C(C)=C2[N+](=O)[O-])cc1` (stereo not drawn) was run?
**A.** 0.56% (inactive)

**Q.** `COC(=O)[C@@]12CCCCC=C1N(CCc1ccc(Cl)cc1)C(=O)[C@H]2CC(=O)NCc1ccc(OC)c(OC)c1` was tested. Which inhibition did it give?
**A.** 0.86% (inactive)

**Q.** With `COC(=O)C1CN(CC(C)C)CCS(=O)(=O)N1Cc1ccc(F)cc1` (stereo not drawn) as the compound, how does the inhibition read?
**A.** 0.32% (inactive)

**Q.** For `COc1ccc(Cn2ccc3ccc(-c4ccc5ccn(Cc6ccccc6C)c5c4)cc32)cc1`, which inhibition is on record?
**A.** -0.92% (inactive)

**Q.** For `O=C1Nc2ccccc2OC1CC(=O)N1CCCCCCC1` (stereo not drawn), which inhibition is on record?
**A.** -2.05% (inactive)

**Q.** For `Cc1ccc(NC(=S)NNC(=O)CSc2nnc(SCc3ccccc3Cl)s2)cc1`, which inhibition is on record?
**A.** -10.8% (inactive)

**Q.** How did the inhibition turn out when `Nn1c(SCC(=O)N2c3ccccc3Sc3ccccc32)nnc1-c1n[nH]c2c1CCC2` was run?
**A.** 2% (inactive)

**Q.** `CCN(CC)Cc1nc2sc(C)c(C)c2c(=O)[nH]1` was tested. Which inhibition did it give?
**A.** 2.13% (inactive)

**Q.** With `COc1ccccc1NC(=O)C1CCCN1S(=O)(=O)c1ccc(Cl)cc1` (stereo not drawn) as the compound, how does the inhibition read?
**A.** -0.35% (inactive)

**Q.** For `O=C(c1ccccc1)c1ccc(-c2ccccc2C(=O)NC2CCCCN(Cc3ccc(Cl)cc3)C2=O)cc1` (stereo not drawn), which inhibition is on record?
**A.** -0.04% (inactive)

**Q.** For `CN(CC#CCC(c1ccccc1)c1ccccc1)C(C)(C)C`, which inhibition is on record?
**A.** -0.47% (inactive)

**Q.** How did the inhibition turn out when `Cc1ccc(Cn2cc(COC(=O)N(C)Cc3ccccc3)nn2)cc1` was run?
**A.** -4.1% (inactive)

**Q.** With `O=C(COc1ccccc1)Nc1ccc(N2CCN(C(=O)c3cccs3)CC2)cc1` as the compound, how does the inhibition read?
**A.** 44.9% (active)

**Q.** `Cc1ccc(OCCC(=O)OCC(=O)N2c3ccccc3NC(=O)C2(C)C)cc1` was tested. Which inhibition did it give?
**A.** 24.6% (active)

**Q.** `CCN(CC)C(=O)CC[C@@H]1CC[C@]2(CCCN(S(=O)(=O)C3CCCCC3)C2)O1` was tested. Which inhibition did it give?
**A.** -0.55% (inactive)

**Q.** `O=C(NCc1ccc(Cl)cc1)C1CCCN(c2nc3ccccc3o2)C1` (stereo not drawn) was tested. Which inhibition did it give?
**A.** 2.81% (inactive)

**Q.** With `Cc1cnc(C(=O)N2CCCC(C(=O)c3ccc(C(F)(F)F)cc3)C2)cn1` (stereo not drawn) as the compound, how does the inhibition read?
**A.** 22% (active)

**Q.** `COCCNC(=O)Nc1ccc2nc(-c3ccco3)c(-c3ccco3)nc2c1` was tested. Which inhibition did it give?
**A.** 91.1% (active)

**Q.** Which inhibition does the source give for `Cc1ccccc1NC(=O)Cn1c(=O)n(CC2CCCO2)c(=O)c2ccccc21` (stereo not drawn) here?
**A.** -0.24% (inactive)

**Q.** For `COc1ccc(-c2nn(-c3ccccc3)cc2CN2CCCO2)c(F)c1`, which inhibition is on record?
**A.** -0.87% (inactive)

**Q.** For `C[N+](C)(C)CCNC(=O)c1c[nH]c2ccccc12`, which inhibition is on record?
**A.** 21.1% (active)

**Q.** Which inhibition does the source give for `Cc1c(NC(=O)c2c([N+](=O)[O-])cnn2C)c(=O)n(-c2ccccc2)n1C` here?
**A.** -1.94% (inactive)

**Q.** `CCOC(=O)C1CCN(C(=O)C(C)(C)NC(=O)Nc2ccccc2Cl)CC1` was tested. Which inhibition did it give?
**A.** 0.18% (inactive)

**Q.** Which inhibition does the source give for `Cc1cccc(Cn2c(N3CCN(c4ccccc4)CC3)nc3c2c(=O)n(C)c(=O)n3C)c1` here?
**A.** 23.8% (active)

**Q.** How did the inhibition turn out when `COc1cccc(Cn2cc(COC(=O)Nc3ccc(F)cc3)nn2)c1` was run?
**A.** 0.48% (inactive)

**Q.** For `CCOC(=O)c1ccn(-c2nc(-c3ccco3)cc(C(F)(F)F)n2)n1`, which inhibition is on record?
**A.** 1.45% (inactive)

**Q.** `S=C(NCc1ccc(Cl)cc1)NC12CC3CC(CC(C3)C1)C2` was tested. Which inhibition did it give?
**A.** -0.38% (inactive)

**Q.** With `CC[C@@]1(C(=O)OC)N[C@H](CN(C)C(C)=O)[C@@H]2C(=O)N(C)C(=O)[C@@H]21` as the compound, how does the inhibition read?
**A.** 4.65% (inactive)

**Q.** `Cc1ccsc1-c1cc(C(=O)O)c2c(ccc3ccccc32)n1` was tested. Which inhibition did it give?
**A.** -2.73% (inactive)

**Q.** For `Cc1sc2ncn(CC(=O)NCCN(C)C)c(=O)c2c1S(=O)(=O)N1CCC(C)CC1`, which inhibition is on record?
**A.** -1.58% (inactive)

**Q.** Which inhibition does the source give for `Cc1ccc(CSc2nnc(SCC(=O)NN=Cc3cc(Br)ccc3F)s2)cc1` here?
**A.** -0.65% (inactive)

**Q.** With `Cc1cc(C(=O)Nc2ccc(C)c(S(=O)(=O)N3CCOCC3)c2)c2ccccc2n1` as the compound, how does the inhibition read?
**A.** 6.42% (inactive)

**Q.** `Oc1ccc(/C=C/c2c(F)cccc2F)c2cccnc12` was tested. Which inhibition did it give?
**A.** -8.09% (inactive)

**Q.** Which inhibition does the source give for `COc1ccc(-c2[nH][nH]c(=O)c2NC(=O)c2ccc([N+](=O)[O-])cc2)cc1` here?
**A.** -5.21% (inactive)

**Q.** `COc1ccc(N2CCN(CCNS(=O)(=O)c3ccc(Cl)s3)CC2)cc1` was tested. Which inhibition did it give?
**A.** -0.57% (inactive)

**Q.** `COc1ccc(N2CCN(CCNS(=O)(=O)c3ccc([N+](=O)[O-])cc3)CC2)cc1` was tested. Which inhibition did it give?
**A.** -0.84% (inactive)

**Q.** With `COc1ccc(C(=O)OCCN(C)C2CN(Cc3cn(Cc4cccc(C)c4)nn3)S(=O)(=O)C2)cc1OC` (stereo not drawn) as the compound, how does the inhibition read?
**A.** 13.8% (inactive)

**Q.** Which inhibition does the source give for `Cc1noc(C)c1NC(=O)Nc1ccc2c(c1)C(=O)N([C@H](C)CO)C[C@H](C)[C@@H](CN(C)C(=O)Nc1ccc(C(F)(F)F)cc1)O2` here?
**A.** -2.17% (inactive)

**Q.** How did the inhibition turn out when `C=C(C)C#CC(Cc1ccccc1)NCC1CC1` (stereo not drawn) was run?
**A.** -0.06% (inactive)

**Q.** For `FC(F)(F)c1cccc(Cn2ccc3ccc(-c4ccc5ccn(Cc6ccccc6)c5c4)cc32)c1`, which inhibition is on record?
**A.** 0.27% (inactive)

**Q.** How did the inhibition turn out when `CCCCn1c(N)c(N(CC(C)C)C(=O)C2CSC3(C)CCC(=O)N23)c(=O)[nH]c1=O` (stereo not drawn) was run?
**A.** 28.1% (active)

**Q.** For `CC(C)N(C(=O)Cn1cc(S(=O)(=O)CC(=O)N2CCOCC2)c2ccccc21)C(C)C`, which inhibition is on record?
**A.** 0.05% (inactive)

**Q.** `OCc1ccc(-c2ccccc2)c(-c2ccccc2)c1` was tested. Which inhibition did it give?
**A.** -1.66% (inactive)

**Q.** `c1csc(-c2nnc(SCc3nc4ccccc4[nH]3)o2)c1` was tested. Which inhibition did it give?
**A.** -2.92% (inactive)
